Experimental data taken from PubChem BioAssay (Tox21).
Results filed as inconclusive are left out. Calls of active or inactive are those of the source. Unless noted, calls follow the shape of the dose curve; as a rule, active = well fitted curve in the direction sought with a large enough effect in the repeat runs; inconclusive = weak or mixed curves; inactive = no such curve, though single readings can be large; an effect the other way counts as inactive or inconclusive.

Assays:
[1] = qHTS assay for small molecule agonists of the p53 signaling pathway (AID 651631; calls by dose curve; also: nearly all actives have a fitted effect of over 15% in size)
Outline: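 p53RE-bla HCT-116 cells; compounds 16 h, 37 °C; LiveBLAzer B/G FRET substrate 2 h RT; fluorescence intensity read-out, qHTS format.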

[2] = qHTS assay for small molecule agonists of the p53 signaling pathway - cell viability (AID 651633; calls by dose curve;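 also: p53RE-bla HCT reporter cells with a stable beta-lactamase p53 reporter; series mostly up to about 83 µM; nearly all actives have a fitted effect of over 30% in size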)
Outline: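 p53RE-bla cells, seeded at 4,000 per well and rested 5 h at 37 C/5% CO2, received compounds in DMSO for 16 h at 37 C. CellTiter-Glo was then added, and luminescence was read after 30 min at room temperature to gauge cytotoxicity.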

[3] = qHTS assay for small molecules that induce genotoxicity in human embryonic kidney cells expressing luciferase-tagged ATAD5 - cell viability (AID 651634; calls by dose curve; also: nearly all actives have a fitted effect of over 25% in size; also: potency is read from the fitted curve at half-maximal effect)
Outline: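 Cytotoxicity counter-readout: after 15.5 hr compound treatment at 37C, live-cell protease activity in ATAD5-luciferase HEK293T cells measured by CellTiter-Fluor fluorescence, 30 min development at 37C.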

[4] = qHTS assay for small molecule disruptors of the mitochondrial membrane potential - cell viability (AID 720634; calls by dose curve;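 also: human HepG2 liver cancer cells; series mostly up to about 83 µM; nearly all actives have a fitted effect of over 20% in size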)
Outline: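 Cytotoxicity was quantified from ATP content by CellTiter-Glo luminescence in the same wells as the MMP dye read-out. HepG2 (2,000 cells/well) were plated overnight and exposed to compounds for 1 hr at 37 C.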

[5] = qHTS assay to test for compound auto fluorescence at 590 nm (red) in HepG2 cells (AID 720674)
Outline: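 Compound auto-fluorescence is scored relative to Rose Bengal sodium, measured at 540/590 nm in live HepG2 cultures after 1 hr compound contact (37 C, 5% CO2).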

[6] = qHTS assay to test for compound auto fluorescence at 535 nm (green) in HepG2 cells (AID 720675)
[7] = qHTS assay to test for compound auto fluorescence at 460 nm (blue) in HEK293 cells (AID 720678)
Outline: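 Cells were seeded and left to adhere for 4-5 hr at 37C. Compounds were then pin-transferred. After an overnight incubation at 37C under 5% CO2, intrinsic fluorescence at 405/460 nm was measured and referenced to triamterene.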

[8] = qHTS assay to test for compound auto fluorescence at 590 nm (red) in HEK293 cells (AID 720679)
Outline: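 Each well held 2,000 HEK293 cells in medium containing 10% dialyzed FBS. Following 4-5 hr attachment at 37C, 23 nL test compound or DMSO was added; plates sat overnight, and red fluorescence (540/590nm) was recorded.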

[9] = qHTS assay to test for compound auto fluorescence at 535 nm (green) in HEK293 cells (AID 720680)
[10] = qHTS assay to test for compound auto fluorescence at 460 nm (blue) in HEK293 cell free culture (AID 720681)
Outline: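 Test compounds were pinned into cell-free culture medium (DMEM with 10% FBS) and fluorescence was read directly at Ex/Em 405/460 nm. Signals were expressed as fluorescence equivalents of triamterene, with DMSO vehicle as control.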

[11] = qHTS assay to test for compound auto fluorescence at 590 nm (red) in HEK293 cell free culture (AID 720683)
Outline: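 Tox21 10K library compounds were pinned into cell-free DMEM with 10% FBS and fluorescence was read at excitation 540 nm. Activity is expressed as Rose Bengal sodium equivalency.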

[12] = qHTS assay to test for compound auto fluorescence at 590 nm (red) in HepG2 cell free culture (AID 720684)
Outline: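 Ex 540 / Em 590 nm read of compound in cell-free MEM (10% FBS). Rose Bengal sodium reference.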

[13] = qHTS assay to test for compound auto fluorescence at 460 nm (blue) in HepG2 cell free culture (AID 720685)
Outline: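 Cell-free plates of MEM plus 10% FBS received 23 nL compound or DMSO vehicle; blue-channel (405/460 nm) intensity scored against triamterene as reference fluorophore.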

[14] = target: Glucocorticoid receptor (Homo sapiens) (UniProt P04150); experiment: qHTS assay to identify small molecule agonists of the glucocorticoid receptor (GR) signaling pathway (AID 720691; active = well fitted activation curve with a large enough effect in the signal ratio in the repeat runs, not every such curve was filed as active; the % refers to the signal ratio)
Sequence of Glucocorticoid receptor (Homo sapiens) (P04150 whole entry, looked up): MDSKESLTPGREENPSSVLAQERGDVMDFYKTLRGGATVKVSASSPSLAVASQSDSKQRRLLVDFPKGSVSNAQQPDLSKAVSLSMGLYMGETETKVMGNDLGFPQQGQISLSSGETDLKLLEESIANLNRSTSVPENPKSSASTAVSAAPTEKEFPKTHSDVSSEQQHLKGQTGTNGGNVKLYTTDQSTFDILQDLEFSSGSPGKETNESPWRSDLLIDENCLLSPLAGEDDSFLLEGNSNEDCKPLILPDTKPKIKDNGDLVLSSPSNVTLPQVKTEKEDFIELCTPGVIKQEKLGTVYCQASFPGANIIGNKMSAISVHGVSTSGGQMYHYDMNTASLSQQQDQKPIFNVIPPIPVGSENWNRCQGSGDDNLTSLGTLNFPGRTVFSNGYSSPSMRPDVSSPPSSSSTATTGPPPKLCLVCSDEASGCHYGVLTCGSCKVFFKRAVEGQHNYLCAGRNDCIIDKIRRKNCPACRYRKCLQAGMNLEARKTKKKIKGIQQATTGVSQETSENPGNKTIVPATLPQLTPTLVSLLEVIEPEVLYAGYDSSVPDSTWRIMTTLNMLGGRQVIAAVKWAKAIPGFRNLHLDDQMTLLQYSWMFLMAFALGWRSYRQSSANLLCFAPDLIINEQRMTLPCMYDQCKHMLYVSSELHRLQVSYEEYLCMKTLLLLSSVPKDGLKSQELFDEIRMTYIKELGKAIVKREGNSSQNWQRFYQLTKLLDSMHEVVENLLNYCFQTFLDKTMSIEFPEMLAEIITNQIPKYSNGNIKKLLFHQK
Outline: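 Agonist-mode qHTS in HeLa cells stably expressing a glucocorticoid-response-element beta-lactamase reporter. Fluorescence intensity read with FRET substrate (2 h, room temperature) after 18 h compound treatment at 37 C.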

[15] = target: Glucocorticoid receptor (Homo sapiens) (UniProt P04150); experiment: qHTS assay to identify small molecule antagonists of the glucocorticoid receptor (GR) signaling pathway (AID 720692; active = well fitted inhibition curve with a large enough effect in the signal ratio in the repeat runs, not every such curve was filed as active; the % refers to the signal ratio)
Outline: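 Inhibition of dexamethasone-driven (5 nM final) beta-lactamase expression was measured in GRE-reporter HeLa cells over 18 h at 37C. Fluorescence was read after 2 h with the B/G FRET substrate at room temperature.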

[16] = qHTS assay for small molecule disruptors of the mitochondrial membrane potential (AID 720635)
Outline: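 HepG2 cells (2,000/well) attached overnight at 37C, then took compound for 1 hr at 37C, 5% CO2. Mito-MPS dye was added for 30 min; fluorescence was read at 490/535 nm (monomers) and 540/590 nm (aggregates).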

[17] = qHTS assay to test for compound auto fluorescence at 535 nm (green) in HEK293 cell free culture (AID 720682)
Outline: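 Cell-free medium (DMEM, 10% FBS) receives compound or DMSO by pintool. Plate read directly at Ex 485/Em 535 nm. Signal converted to fluorescein equivalency.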

[18] = qHTS assay to test for compound auto fluorescence at 535 nm (green) in HepG2 cell free culture (AID 720686)
[19] = qHTS assay to test for compound auto fluorescence at 460 nm (blue) in HepG2 cells (AID 720687)
Outline: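 Cells (2,000/well in MEM with 10% FBS) attached overnight at 37 C, then were exposed to compound or DMSO for 1 hr at 37 C, 5% CO2. Fluorescence read at Ex/Em 405/460 nm, expressed as triamterene-equivalent signal.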

[20] = qHTS assay for small molecules that induce genotoxicity in human embryonic kidney cells expressing luciferase-tagged ATAD5 (AID 651632); also: nearly all actives have a fitted effect of over 15% in size
Outline: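 A rise in luciferase signal from ATAD5-tagged HEK293T cells marks genetic stress. Cells were exposed to compounds for 16 hr at 37C, 5% CO2, then luciferase was quantified after a 30 min room-temperature incubation with Amplite.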

Measured: Potency

CC(C)c1ccccc1O
inactive: [1] | [2] | [3] | [4] | [5] | [6] | [7] | [8] | [9] | [10] | [11] | [12] | [13] | [14] | [15]

CCCCCCCCCOCC1CO1 (configuration not stated)
inactive: [1] | [2] | [3] | [4] | [16] | [5] | [6] | [7] | [8] | [9] | [10] | [17] | [11] | [12] | [18] | [19] | [14] | [15]

CCN(Cc1cccc(S(=O)(=O)O)c1)c1ccccc1
inactive: [1] | [2] | [3] | [4] | [5] | [6] | [7] | [8] | [9] | [10] | [17] | [11] | [12] | [18] | [14] | [15]

NS(=O)(=O)c1ccccc1OC(F)(F)F
inactive: [1] | [2] | [3] | [4] | [5] | [6] | [7] | [8] | [9] | [10] | [11] | [12] | [13] | [18] | [19]

C=C(C)[C@@H]1CC[C@@H](C)C[C@@H]1O
inactive: [1] | [2] | [3] | [4] | [5] | [6] | [7] | [8] | [9] | [10] | [11] | [12] | [13] | [18] | [19]

COc1cc([N+](=O)[O-])ccc1N
inactive: [1] | [2] | [4] | [16] | [5] | [6] | [7] | [8] | [9] | [10] | [17] | [11] | [12] | [13] | [19] | [14] | [15]
active: [3] 54.5 µM

CCCCOC(=O)C(=O)OCCCC
inactive: [1] | [2] | [3] | [4] | [5] | [6] | [7] | [8] | [9] | [10] | [17] | [11] | [12] | [13] | [18] | [19] | [14]

Cc1ccccc1N1CCN(CCc2nnc3n2CCCC3)CC1
inactive: [20] | [2] | [3] | [4] | [5] | [6] | [7] | [8] | [9] | [10] | [11] | [12] | [14] | [15]

C=CCOC(=O)c1ccc(C(=O)OCC=C)c(C(=O)OCC=C)c1
inactive: [2] | [3] | [16] | [5] | [6] | [7] | [8] | [9] | [10] | [17] | [11] | [12] | [13] | [18] | [19] | [14]

Cc1nc2ccccc2c(=O)o1
inactive: [20] | [2] | [3] | [4] | [5] | [6] | [7] | [8] | [9] | [10] | [17] | [11] | [12] | [18]

CN[C@@H]1[C@@H](O)[C@@H](O[C@@H]2[C@H](O)[C@H](O[C@H]3OC(CN)=CC[C@H]3N)[C@@H](N)C[C@H]2N)OCC1(C)O (some centres not stated)
inactive: [3] | [4] | [5] | [6] | [7] | [8] | [9] | [10] | [11] | [12] | [13] | [18] | [19] | [15]

O=C(O)c1c(Cl)ccc(Cl)c1Cl
inactive: [20] | [3] | [5] | [6] | [7] | [8] | [9] | [10] | [17] | [11] | [12] | [13] | [18] | [19] | [14] | [15]

Cc1oc(=O)oc1CN1CCN(c2cc3c(cc2F)c(=O)c(C(=O)O)c2n3C(C)S2)CC1 (configuration not stated)
inactive: [2] | [3] | [4] | [5] | [6] | [7] | [8] | [9] | [10] | [17] | [11] | [12] | [13] | [18] | [19]

CCCCCCCCCCCCCC(=O)OC
inactive: [20] | [3] | [5] | [6] | [7] | [8] | [9] | [10] | [17] | [11] | [12] | [13] | [14] | [15]
